Inhibition data for 18 compounds are collected here from ChEMBL document CHEMBL4513146, “CO-ADD screening of Karazin Kharkiv National University (Ukraine) compounds”.

The term Inhibition denotes the relative decrease from the control value, in per cent.

One assay concerns Staphylococcus aureus. The conditions noted are these: Concentration 32 ug.mL-1;; ASSAY_TEST Inhibition of Bacterial Growth; detection method Absorption (OD600); MEDIA CAMHB; plate type 384well; NBS; CORNING #3640; time 18 hr.
The test system of a further assay is Escherichia coli. The conditions noted are these: Concentration 32 ug.mL-1;; ASSAY_TEST Inhibition of Bacterial Growth; detection method Absorption (OD600); MEDIA CAMHB; plate type 384well; NBS; CORNING #3640; time 18 hr.

Results with a measured potency or affinity are listed apart.

`CN(C)c1nc2ccccc2n2c(=O)n(CC(=O)Nc3ccc4c(c3)OCO4)nc12`: the Inhibition with Staphylococcus aureus turned out to be 1.33%; with Escherichia coli, 1.96%.
For `O=C(CSc1nnc2c(=O)n(-c3ccc(F)cc3)ccn12)c1ccccc1Cl` the same measures were 19.94% and -2.26%.
In the case of `CCCCOc1ccc(-c2cc3c4nnc(SCC(=O)Nc5c(C)cccc5CC)n4ccn3n2)cc1`, the Inhibition is on record as -40.6% with Staphylococcus aureus and -38.25% in the assay with Escherichia coli.
As for `CCOc1ccccc1NC(=O)Cn1nc2c(SC3CCCCC3)nccn2c1=O`, the results for the Inhibition in the assay with Staphylococcus aureus and with Escherichia coli were 3% and -8.56%, respectively.
As for `CCc1ccccc1NC(=O)CSc1nnc2c(=O)n(-c3ccccc3)ccn12`, the Inhibition in the assay on Staphylococcus aureus was 10.95%; in the assay on Escherichia coli it was -0.17%.
Regarding `CCCN(C)c1nccn2c(=O)n(CC(=O)Nc3ccc(C#N)cc3)nc12`, the Inhibition in the assay on Staphylococcus aureus is recorded as 14.04%; with Escherichia coli, -2.47%.
For `CC(C)CCn1c(=O)c2ccc(C(=O)NC3CCCCC3)cc2n2c(=S)[nH]nc12` the same measures were -4.78% and -9.84%.
As to `O=C(CCc1nnc2c(N3CCCCC3)nc3ccccc3n12)NCc1ccc(Br)cc1`, the Inhibition in the assay on Staphylococcus aureus was 2.96%; in the assay on Escherichia coli, -5.93%.
On to `CCc1nnc2c(S(=O)(=O)N(Cc3cccc(C)c3)c3ccc(C(C)C)cc3)cccn12`, for which the Inhibition in the assay on Staphylococcus aureus was 20.56%; in the assay on Escherichia coli, -0.18%.
For `O=C(Cn1nc2nc(Nc3ccc(F)cc3)ccn2c1=O)N1CCOCC1` the same measures were 9.39% and -3.26%.
For the compound `Cc1cccc(C)c1NC(=O)Cn1nc2c(Sc3cccc(F)c3)nccn2c1=O`, the Inhibition is 9.75% in the assay with Staphylococcus aureus and -2.6% in the assay with Escherichia coli.
As for `Cc1cc(C)c(C(=O)CSc2nnc3c(=O)n(-c4ccc(F)cc4)ccn23)cc1C`, the Inhibition in the assay on Staphylococcus aureus was 6.25%; in the assay with Escherichia coli, -5.27%.
As to `C=Cc1ccc(CSc2nnc3c(=O)n(-c4ccc(Br)cc4)ccn23)cc1`, the results for the Inhibition with Staphylococcus aureus and with Escherichia coli were 2.47% and -8.25%, respectively.
As for `O=C(Cn1nc2c3cc(-c4ccc(Cl)cc4)nn3ccn2c1=O)Nc1ccc(F)cc1`, the Inhibition stood at 7.29% in the assay with Staphylococcus aureus and 4.85% in the assay on Escherichia coli.
As for `O=C(Cn1nc2c3cc(-c4ccccc4)nn3ccn2c1=O)N1CCN(c2ccccc2F)CC1`, the Inhibition with Staphylococcus aureus is 4.61%; in the assay on Escherichia coli, -0.58%.
On to `Cc1cc(C)cc(N(Cc2ccccc2)S(=O)(=O)c2cccn3cnnc23)c1`, for which the figures for the Inhibition in the assay on Staphylococcus aureus and in the assay with Escherichia coli were -25.73% and -13.66%, respectively.
Regarding `Cc1c(Cl)cccc1NC(=O)Cn1nc2c3c4c(sc3ncn2c1=O)CCCCC4`, the Inhibition with Staphylococcus aureus is listed as 3.69%; in the assay with Escherichia coli it was -0.38%.
For `Cc1ccc(F)cc1NC(=O)CSc1nc2ccccc2n2c(C)nnc12` the same measures were 2.37% and 1.62%.
